For the test, the system named is MDA-MB-468 breast. The test can be described thus: NCI-60 one-dose screen, 48 h (100 = growth as untreated, 0 = no growth, -100 = all killed). The conditions noted are these: 10 µM unless noted.

These results are taken from PubChem BioAssay (NCI).

Structures are written as SMILES. The panel holds about 83,000 compounds, 20% with a hit somewhere; the sample as a whole holds those more often.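 Testing used 96-well plates and a 48-hour single-concentration exposure. Example: -40 means 40% of the starting cells died.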 A number with no mark means an inactive call. Calls of active or inactive are those of the source. The calls were made as follows: active = growth percent below 10; inactive = the rest.

With `CCCCCCCCCCCCCCCCOc1ccc(C)cc1`, the growth is 106%.
Turning to `Cc1[nH]c(C2CC(c3ccc(C(F)(F)F)c(F)c3)=NN2c2ccccc2)c(C)c1C(=O)NCC(F)(F)F` (stereo not given), the growth was 86.5%.
The same measure for `O=C1CN(CCN2CC(=O)NC(=O)C2)CC(=O)N1`: 94.8%.
Regarding `CCC(c1ccc(OC)cc1)C(CC)c1ccc(O)c(CN2CCCCC2)c1` (stereo not given), the growth is 22.9%.
For `COc1ccc2c(c1)c(-c1nc(-c3c[nH]c4ncccc34)cs1)cn2CCNC(=O)OC(C)(C)C`, the growth was 20%.
With `C=CC1=NC(C)(C)CC(C)O1` (stereo not given), the growth was 109%.
As to `CC[C@]1(O)CC2CN(CCc3c([nH]c4ccccc34)C(C(=O)OC)(c3cc4c(cc3OC)N(C=O)[C@H]3[C@@](O)(C(=O)OC)[C@H](OC(C)=O)[C@]5(CC)[C@@H]6C[C@@H]6CN6CC[C@]43[C@@H]65)C2)C1` (stereo not given in full), the growth is 22.9%.
In the case of `N=C1CCC(=N)c2c1c(O)c1ccccc1c2O`, the growth is 93.7%.
For the molecule `O=C(Nc1sc2c(c1C(=O)O)CCCC2)c1cccc(C(F)(F)F)c1`, the growth is 68.2%.
For the molecule `O=[N+]([O-])C1CC2C=CC1C2` (stereo not given), the growth is 99.5%.
For the molecule `CO[C@]12C=C/C(=C(/C(=O)OCc3cccnc3)C(=O)CCCCCCCC[C@@]3(OC)C=C/C(=C(/C(=O)OCc4cccnc4)C(=O)CCCCCCCC1)O3)O2`, the growth is -4.86% (active).
The same measure for `O=C(C[C@@H](C(=O)NCc1cccc(C(F)(F)F)c1)N1C(=O)[C@@H](N2C(=O)OC[C@@H]2c2ccccc2)[C@H]1/C=C/c1ccccc1)NC1CCN(Cc2ccccc2)CC1`: -1.25% (active); for `NC(=O)N1CCOCC1`: 111%; for `O=C1NN(C(=O)c2ccccc2)C(c2ccc(Cl)c(Cl)c2)=C/C1=C\c1ccccc1[N+](=O)[O-]`: 53.9% [6.75 µM].
Consider `Cc1cccc(C)c1NC(=O)CSC(=S)N1CCCCC1`, for which the growth is 110%.
In the case of `O=CN1N=C(c2cccc(Nc3ccnc4cc(Cl)ccc34)c2)CC1c1ccccc1` (stereo not given) it was 13%; in that of `O=C(O)c1cccc([N+](=O)[O-])c1`, 109%.
Take `Cn1c2ccccc2c2c3c(c4c5ccccc5n(CCCCCC#N)c4c21)C(=O)N(O)C3=O`: the growth was -49.5% (active).
`Cc1ccc2c(c1)c1nc3cc(C)c(C)cc3nc1n2CCN(C)C`: the growth is -2.86% (active).
With `CC(C)C[C@H](C(=O)O)N(C)C(=O)[C@@H]1CCCN1C(=O)[C@H](C)OC(=O)[C@H](CCC(N)=O)NC(=O)[C@@H]1CCC(=O)N1`, the growth was 107%.
For the molecule `COc1ccc(C2CC(c3cc(OC)c(OC)c(OC)c3)=NN2)cc1` (stereo not given), the growth is 66.6%.
`CCCCN1C(=O)c2cccc3c(-c4ccc5c(c4)ncn5C4CCCCC4)ccc(c23)C1=O`: the growth is 101%.
`CC(c1ccccn1)C(C)(O)C(C)c1ccccn1` (stereo not given): the growth was 106%.
Regarding `Cc1cc(=O)oc2cc(OCCn3c(C)nn(-c4ccc(Cl)cc4)c3=O)ccc12`, the growth was 16.1%.
Take `CC(C(=O)n1cc(-c2ccccc2)c(-c2ccccc2)c1)c1ccccc1` (stereo not given): the growth is 104%.
Take `O=C(Nc1cc(Cl)cc(Cl)c1)Nc1nc2ccc([N+](=O)[O-])cc2s1`: the growth is -24.1% (active).
Take `CC(C)(C)c1ccc(OCCCCCCCN2CCNCC2)cc1`: the growth is -54% (active).
As for `CC1=NNC(=O)C1C` (stereo not given), the growth is 95.8%.
The same measure for `CCN(CC)c1cc(N)c(Cc2c(N)cc(N(CC)CC)cc2Cl)c(Cl)c1`: -15.8% (active).
Consider `CCCn1nc(C(=O)N2CCCCC2)c2c1CCC(N1CCC(c3ccncc3)CC1)C2` (stereo not given), for which the growth is 104%.
The same measure for `Cc1[nH]n(-c2cccc(Cl)c2)c(=O)c1/C=C1\C=Nc2ccc(Br)cc21`: 35.7%.
In the case of `Cc1ccc2nc3ccccc3c(NCc3ccc(Cl)cc3)c2c1` it was -21.7% (active); in that of `CCN1CCN(Cc2ccc(NC(=O)Nc3cccc(-n4ccc5c(NC(=O)c6ccccc6)nccc54)c3)cc2C(F)(F)F)CC1`, 20.2%; in that of `O=C(Nc1ccc(F)cc1)Nc1ccc(Br)c(C(F)(F)F)c1`, -5.88% (active).
Regarding `O=c1ccc(N=Nc2ccc([N+](=O)[O-])cc2)ccc1O`, the growth is -15.7% (active).
The same measure for `O=C(O)CC1Sc2ccccc2NC1=O` (stereo not given): 163%; for `COc1ccc(-c2nn(-c3cccc(Cl)c3)cc2-c2cc(-c3ccc(Br)cc3)[nH]c(=O)c2C#N)cc1`: 75.1%; for `CNS(=O)(=O)Oc1ccc(-c2ccc3occc3c2)cc1`: 91.7%.
`NNC(=O)c1sc2nc(-c3cnccn3)cc(-c3cccs3)c2c1N`: the growth is 97.2%.
As for `COc1ccc2cc(-c3ccc(-c4ccc(C(=N)N)s4)s3)ccc2c1`, the growth was -51.7% (active).
